Data taken from PubChem BioAssay (EPA / NIEHS).
The source made the active and inactive calls. How the source made its calls: active means hit-call score of the fitted dose curve at least 0.9, where 1 is the maximum; inactive means score below 0.9.

Biological target: Transcription factor E2F1 (Homo sapiens) (UniProt Q01094)
Assay: ATG_E2F_CIS: Attagene CIS-FACTORIAL HepG2 Assay for human E2F Transcription Factor 1 (AID 2282935)
Conditions: HepG2 Attagene cis-reporter, E2F reporter RNA transcripts; actives raise or lower the signal
Description: ATG_CIS is a cell-based, multiplexed-readout assay that uses HepG2, a human liver cell line, with measurements taken at 24 hours after chemical dosing in a 24-well plate.ATG_E2F_CIS is one of 52 assay component(s) measured or calculated from the ATG_CIS assay. It is designed to make measurements of mRNA induction, a form of inducible reporter, as detected with fluorescence intensity signals by Reverse transcription polymerase chain reaction (RT-PCR) and Capillary electrophoresis technology.Data from the assay component ATG_E2F_CIS was analyzed into 1 assay endpoint. This assay endpoint, ATG_E2F_CIS, was analyzed with bidirectional fitting relative to DMSO as the negative control and baseline of activity. Using a type of inducible reporter, measures of mRNA for gain or loss-of-signal activity can be used to understand the reporter gene at the transcription factor-level as they relate to the gene E2F1. Furthermore, this assay endpoint can be referred to as a primary readout, because this assay has produced multiple assay endpoints where this one serves a reporter gene function. To generalize the intended target to other relatable targets, this assay endpoint is annotated to the dna binding intended target family, where the subfamily is E2F transcription factor.
Human liver HepG2 cells are transiently transfected with multiple reporter transcription units (MRTUs) in 6-well plates using FuGene 6 reagent (Roche; 3 ml FuGene/1 mg DNA). The MRTU constructs are regulated by a cis-regulating element (promoter). […] A major difference between the CIS and TRANS system is that in CIS activities of endogenous TFs are measured, whereas the TRANS assay evaluates changes in activities of exogenous, chimeric NR-Gal4 proteins. […] At the end of 24 hour incubation, total RNA was isolated using TriZol reagent (Invitrogen). The isolated RNA is then reverse-transcribed using oligo(dT) primer and Mo-MLV reverse transcriptase (Invitrogen) with DNAse I (Ambion) treatment for 30 min. The one-tenth of the produced cDNA was amplified by PCR using Taq DNA polymerase (Invitrogen) and two reporter sequence-specific primers. The PCR products were fluorescently labeled by primer extension with 6-arboxyfluorescein (6-FAM) 5'-labeled reporter sequence-specific primer (2 min at 95 C, 20 s at 68 C and 10 min at 72 C) and these products were digested with 5U of HpaI (New England Biolabs) for 2h at 37 C. The fragments were purified using Qiaquick PCR columns (Qiagen), analyzed on an ABI 3130xL genetic analyzer (Applied Biosystems) with peak positions identified by using a set of X-rhodamine (ROX)-labeled MapMarker1000 molecular weight standards (BioVentures). The raw capillary electrophoresis data was processed using Attagraph software (Attagene).

Sequence of Transcription factor E2F1 (Homo sapiens) (Q01094 whole entry, looked up): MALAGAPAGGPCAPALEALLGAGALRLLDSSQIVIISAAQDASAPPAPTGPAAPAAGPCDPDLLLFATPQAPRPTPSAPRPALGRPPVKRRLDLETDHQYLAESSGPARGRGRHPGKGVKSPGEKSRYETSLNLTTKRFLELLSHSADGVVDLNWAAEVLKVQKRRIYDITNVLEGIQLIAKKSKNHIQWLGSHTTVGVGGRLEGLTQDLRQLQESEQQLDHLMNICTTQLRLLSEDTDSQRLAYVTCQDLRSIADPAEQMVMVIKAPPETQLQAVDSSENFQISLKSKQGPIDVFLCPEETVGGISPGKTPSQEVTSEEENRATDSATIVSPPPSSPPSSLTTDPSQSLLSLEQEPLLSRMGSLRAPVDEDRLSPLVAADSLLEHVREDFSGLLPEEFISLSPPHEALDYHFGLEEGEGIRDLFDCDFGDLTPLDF

SMILES	outcome	AC50
O=S(=O)(Oc1ccc(Cl)cc1)c1ccc(Cl)cc1	inactive	
C=CCCl	inactive	
CCOC(=O)c1ccccc1S(=O)(=O)NC(=O)Nc1nc(Cl)cc(OC)n1	inactive	
CCOC(=O)C(SP(=S)(OC)OC)c1ccccc1 (stereo not given)	inactive	
O=S1OC[C@@H]2[C@H](CO1)[C@]1(Cl)C(Cl)=C(Cl)[C@@]2(Cl)C1(Cl)Cl (stereo not given in full)	inactive	
OC[P+](CO)(CO)CO	inactive	
O=C(NC(=O)c1c(F)cccc1F)Nc1ccc(Cl)cc1	inactive	
C=C(C)[C@@H]1CC=C(C=O)CC1	inactive	
C[As+](C)(C)CC(=O)[O-]	inactive	
CC(=O)C(F)(F)C(F)(F)F	inactive	
Fc1cccc(Cl)c1CCl	inactive	
N#CCC#N	inactive	
CCOC(=O)CCN(SN(C)C(=O)Oc1cccc2c1OC(C)(C)C2)C(C)C	inactive	
O=CCCl	inactive	
BrCCCCBr	inactive	
CCCCN(CCCC)C(=S)[S-].CCCCN(CCCC)C(=S)[S-].[Ni+2]	inactive	
CC1(C)[C@H](C(=O)O[C@H](C#N)c2cccc(Oc3ccccc3)c2)[C@@H]1/C=C(\Cl)C(F)(F)F	inactive	
ClCCN1CCOCC1	inactive	
C#CCO	inactive	
N#Cc1ccccc1Cl	inactive	

SMILES	outcome	AC50
O=C1c2ccccc2C(=O)C1C(=O)C(c1ccccc1)c1ccc(Cl)cc1 (stereo not given)	inactive	
Cc1ccccc1OP(=O)(Oc1ccccc1)Oc1ccccc1		57.2 µM (active)
CC(C)(C)c1cc([N+](=O)[O-])cc(C(C)(C)C)c1O	inactive	
Nc1cccnc1	inactive	
O=C(CCl)NCO	inactive	
c1csc(-c2ccc(-c3cccs3)s2)c1	inactive	
CN(C)c1ccc(N=O)cc1	inactive	
CCOc1cc(C=O)ccc1O	inactive	
CN(C)C(=S)S	inactive	
ClCc1ccccc1CCl	inactive	
Nc1ccc(Br)cc1	inactive	
CN(N=O)C(N)=O	inactive	
Nc1ccc(N)cc1	inactive	
O=C(Cc1ccccc1)OCCc1ccccc1	inactive	
Cc1cc(Cl)ccc1OCCCC(=O)O	inactive	
O=[N+]([O-])c1ccccc1O	inactive	
O=c1[nH]c(=O)n(Cl)c(=O)n1Cl	inactive	
CCOCn1c(-c2ccc(Cl)cc2)c(C#N)c(Br)c1C(F)(F)F	inactive	
Nc1nc(N)nc(Cl)n1	inactive	
CCC[CH2][Sn]([Cl])([Cl])[CH2]CCC	inactive	
